# From PubChem BioAssay (NCATS)
# Records with an inconclusive call do not appear. Entries that show only a call come without a potency. Unmarked numbers belong to inactive results. Activity calls are given as the source filed them. The call rests on the fitted dose curve; in most records, active means well fitted curve in the direction sought with a large enough effect; inconclusive means small, poorly fitted or top-dose-only effect, or another doubt; inactive means no such curve, though single readings can be large; an effect the other way counts as inactive or inconclusive.
# Key:
# [1] = tested on: CRL-7250; assay: Cytotoxic Profiling of Annotated Libraries Using Quantitative High-Throughput Screening (AID 1296008); conditions: Five cell lines viability, CellTiter-Glo ATP luminescence, 48-72 h; max response: stronger effect = lower value; further: nearly all actives have a fitted effect of over 60% in size
# Method in brief: (§1)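 Compounds were pin-transferred onto cells and incubated 48 or 72 hr at 37 degree Celsius, 95% humidity. CellTiter-Glo was added, plates sat 10 min at room temperature, then ATP-coupled luminescence was imaged as the viability read-out.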
# [2] = tested on: HEK293; assay: as above; conditions: Five cell lines viability, CellTiter-Glo ATP luminescence, 48-72 h; max response: stronger effect = lower value
# Method in brief: as §1
# [3] = tested on: HaCat; assay: as above; conditions: Five cell lines viability, CellTiter-Glo ATP luminescence, 48-72 h; max response: stronger effect = lower value
# Method in brief: as §1
# [4] = tested on: NIH3T3; assay: as above; conditions: Five cell lines viability, CellTiter-Glo ATP luminescence, 48-72 h; max response: stronger effect = lower value
# Method in brief: as §1
# [5] = tested on: MCC-13; assay: qHTS assay to identify novel small-molecules to repurpose for Merkel cell carcinoma treatment (AID 1296009); conditions: MCC and control cell lines, CellTiter-Glo viability, 72 h; series mostly up to 46 µM; further: nearly all actives have a fitted effect of over 60% in size
# Method in brief: (§2)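 qHTS format: cells treated with library compounds in DMSO across 8 (NPC) or 11 (MIPE) concentrations. Readout after 72 hr at 37 degree celsius was CellTiter-Glo luminescence.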
# [6] = tested on: UISO; assay: as above; conditions: MCC and control cell lines, CellTiter-Glo viability, 72 h; series mostly up to 46 µM
# Method in brief: as §2
# [7] = tested on: C33A; assay: Primary qHTS to identify gynecologic anti-cancer compounds using libraries of approved drugs and bioactive compounds (AID 1345084); conditions: Gynecologic cancer cell panel viability, ATPlite luminescence, 48 h; series mostly up to 57.5 µM; further: nearly all actives have a fitted effect of over 55% in size
# Method in brief: (§3)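 Cells, 1,000 per well, were allowed to settle for 16 h at 37 C before compound addition. Five concentrations were tested for 48 h, and viability was read by ATPlite luminescence after 15 min at room temperature.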
# [8] = tested on: CASKI; assay: as above; conditions: Gynecologic cancer cell panel viability, ATPlite luminescence, 48 h; series mostly up to 57.5 µM
# Method in brief: as §3
# [9] = tested on: Es-2; assay: as above; conditions: Gynecologic cancer cell panel viability, ATPlite luminescence, 48 h; series mostly up to 57.5 µM
# Method in brief: as §3
# [10] = tested on: HeLa; assay: as above; conditions: Gynecologic cancer cell panel viability, ATPlite luminescence, 48 h; series mostly up to 57.5 µM
# Method in brief: as §3
# [11] = tested on: W2; assay: qHTS profiling for inhibitors of Plasmodium falciparum proliferation (AID 504749); further: nearly all actives have a fitted effect of over 60% in size; conditions: P. falciparum in erythrocytes, SYBR Green DNA, 72 h; series mostly up to 28.7 µM
# Method in brief: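 Parasite proliferation within erythrocytes, 72 h exposure. Endpoint: SYBR Green I fluorescence after overnight lysis at room temperature. Controls: 0.29 uM artemisinin, DMSO.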
# [12] = tested on: HEK293T; assay: qHTS assay to identify novel small-molecules to repurpose for Merkel cell carcinoma treatment (AID 1296009); conditions: MCC and control cell lines, CellTiter-Glo viability, 72 h; at 44.8 µM (top of the series) unless noted; further: nearly all actives have a fitted effect of over 60% in size
# Method in brief: as §2
# [13] = tested on: MCC-26; assay: as above; conditions: MCC and control cell lines, CellTiter-Glo viability, 72 h; series mostly up to 46 µM
# Method in brief: as §2
# [14] = tested on: MKL-1; assay: as above; conditions: MCC and control cell lines, CellTiter-Glo viability, 72 h; series mostly up to 46 µM
# Method in brief: as §2
# [15] = tested on: MKL-2; assay: as above; conditions: MCC and control cell lines, CellTiter-Glo viability, 72 h; series mostly up to 46 µM
# Method in brief: as §2
# [16] = tested on: WaGa; assay: as above; conditions: MCC and control cell lines, CellTiter-Glo viability, 72 h; series mostly up to 46 µM
# Method in brief: as §2
# [17] = tested on: KB-3-1; assay: Cytotoxic Profiling of Annotated Libraries Using Quantitative High-Throughput Screening (AID 1296008); conditions: Five cell lines viability, CellTiter-Glo ATP luminescence, 48-72 h; max response: stronger effect = lower value; further: nearly all actives have a fitted effect of over 60% in size
# Method in brief: as §1
# [18] = tested on: CAOV3; assay: Primary qHTS to identify gynecologic anti-cancer compounds using libraries of approved drugs and bioactive compounds (AID 1345084); conditions: Gynecologic cancer cell panel viability, ATPlite luminescence, 48 h; series mostly up to 57.5 µM; further: nearly all actives have a fitted effect of over 55% in size
# Method in brief: as §3
# [19] = tested on: HACAT; assay: qHTS assay to identify novel small-molecules to repurpose for Merkel cell carcinoma treatment (AID 1296009); conditions: MCC and control cell lines, CellTiter-Glo viability, 72 h; at 44.8 µM (top of the series) unless noted; further: nearly all actives have a fitted effect of over 60% in size
# Method in brief: as §2
# [20] = tested on: NIH3T3; assay: as above; conditions: MCC and control cell lines, CellTiter-Glo viability, 72 h; at 44.8 µM (top of the series)
# Method in brief: as §2
# Potency means the concentration at half of the fitted maximal effect.
structure (smiles),measurement,setting,value
C#C[C@]1(OC(C)=O)CC[C@H]2[C@@H]3CCC4=C/C(=N/O)CC[C@@H]4[C@H]3CC[C@@]21CC,max response,[1],-7.16%
same,Potency,[2],13.3 µM (active)
same,max response,[3],2.29%
same,max response,[4],2.39%
same,Potency,[5],inactive
same,Potency,[6],29.9 µM (active)
same,Potency,[7],inactive
same,Potency,[8],inactive
same,Potency,[9],inactive
same,Potency,[10],4.47 µM (active)
COc1ccc(C(=O)c2ccccc2)c(O)c1,Potency,[11],13.5 µM (active)
same,max response,[1],-4.19%
same,outcome,[2],inactive
same,max response,[4],2.73%
same,outcome,[12],inactive
same,Potency,[5],inactive
same,Potency,[13],inactive
same,Potency,[14],inactive
same,Potency,[15],inactive
same,Potency,[6],inactive
same,Potency,[16],inactive
same,Potency,[7],inactive
same,Potency,[8],inactive
same,Potency,[9],inactive
same,Potency,[10],inactive
C=C[C@@]1(C)CC(=O)[C@]2(O)[C@@]3(C)[C@@H](O)CCC(C)(C)[C@@H]3[C@H](O)[C@H](OC(C)=O)[C@@]2(C)O1,Potency,[11],inactive
same,max response,[1],2.74%
same,max response,[2],-3.5%
same,max response,[17],-4.04%
same,Potency,[5],inactive
same,Potency,[13],inactive
same,Potency,[14],inactive
same,Potency,[15],inactive
same,Potency,[6],inactive
same,Potency,[16],inactive
same,Potency,[7],inactive
same,Potency,[18],inactive
same,Potency,[8],inactive
same,Potency,[9],inactive
same,Potency,[10],inactive
CN1CCN(CCC(=O)N2c3ccccc3Sc3ccc(C(F)(F)F)cc32)CC1,Potency,[11],4.26 µM (active)
same,Potency,[1],15 µM (active)
same,Potency,[2],23.7 µM (active)
same,outcome,[3],inactive
same,outcome,[19],inactive
same,Potency,[5],inactive
same,Potency,[18],22.4 µM (active)
same,Potency,[10],inactive
COc1ccc(CN(CCN(C)C)c2ncccn2)cc1,Potency,[11],5.36 µM (active)
same,max response,[1],0.19%
same,outcome,[2],inactive
same,max response,[17],-2.44%
same,max response,[4],-1.92%
same,outcome,[12],inactive
same,Potency,[5],inactive
same,Potency,[13],inactive
same,Potency,[14],inactive
same,Potency,[15],inactive
same,Potency,[6],inactive
same,Potency,[16],inactive
same,Potency,[7],inactive
same,Potency,[18],inactive
same,Potency,[8],inactive
same,Potency,[9],inactive
same,Potency,[10],inactive
C[C@]12CCC(=O)C=C1C=C[C@@H]1[C@@H]2CC[C@@]2(C)[C@H]1CC[C@@]21CCC(=O)O1,Potency,[1],7.5 µM (active)
same,Potency,[2],9.44 µM (active)
same,max response,[17],-4.54%
same,Potency,[5],inactive
same,Potency,[13],inactive
same,Potency,[14],inactive
same,Potency,[15],inactive
same,Potency,[7],inactive
same,Potency,[18],inactive
same,Potency,[9],inactive
same,Potency,[10],inactive
CC1(C)OC[C@@H]2O[C@@]3(C(=O)O)OC(C)(C)O[C@H]3[C@@H]2O1,max response,[1],-27.6%
same,outcome,[2],inactive
same,max response,[4],-5.58%
same,outcome,[12],inactive
same,Potency,[5],inactive
same,Potency,[14],inactive
same,Potency,[15],inactive
same,Potency,[6],inactive
same,Potency,[16],inactive
same,Potency,[7],inactive
same,Potency,[8],inactive
same,Potency,[9],inactive
same,Potency,[10],inactive
COc1cc(C)nc(-n2nc(C)cc2OC)n1,Potency,[11],inactive
same,max response,[1],-9.05%
same,max response,[2],-7.38%
same,max response,[17],4.41%
same,outcome,[4],inactive
same,Potency,[5],inactive
same,Potency,[13],inactive
same,Potency,[14],inactive
same,Potency,[15],inactive
same,outcome,[20],inactive
same,Potency,[16],inactive
same,Potency,[7],inactive
same,Potency,[18],inactive
same,Potency,[8],inactive
same,Potency,[9],inactive
same,Potency,[10],inactive
O=C1C(O)=C(O)C(=O)C(O)=C1O,max response,[1],-21.8%
same,outcome,[2],inactive
same,max response,[17],-3.2%
same,max response,[4],-17.6%
same,outcome,[12],inactive
same,Potency,[5],inactive
same,Potency,[13],inactive
same,Potency,[14],inactive
same,Potency,[15],inactive
same,Potency,[6],inactive
same,Potency,[16],inactive
same,Potency,[7],inactive
same,Potency,[8],inactive
same,Potency,[9],inactive
CCOC(=O)c1c(N)sc2c1CCN(Cc1ccccc1)C2,Potency,[11],4.78 µM (active)
same,Potency,[1],18.8 µM (active)
same,Potency,[2],11.9 µM (active)
same,max response,[17],-15.4%
same,Potency,[5],inactive
same,Potency,[13],inactive
same,Potency,[15],3.76 µM (active)
same,Potency,[16],21.1 µM (active)
same,Potency,[9],inactive
same,Potency,[10],inactive
Cc1cccc(C)c1NC(=O)CN1CCCCCC1,outcome,[1],inactive
same,max response,[2],2.2%
same,max response,[4],1.11%
same,Potency,[5],inactive
same,Potency,[13],inactive
same,Potency,[14],inactive
same,Potency,[15],inactive
same,Potency,[6],inactive
same,Potency,[16],inactive
same,Potency,[7],inactive
same,Potency,[18],inactive
same,Potency,[8],inactive
same,Potency,[9],inactive
same,Potency,[10],inactive
CCCN(CCc1cccs1)[C@H]1CCc2c(O)cccc2C1,Potency,[11],1.35 µM (active)
same,max response,[1],-5.8%
same,outcome,[3],inactive
same,max response,[17],5.8%
same,outcome,[4],inactive
same,outcome,[19],inactive
same,Potency,[5],inactive
same,Potency,[13],inactive
same,Potency,[14],inactive
same,Potency,[15],inactive
same,outcome,[20],inactive
same,Potency,[6],inactive
same,Potency,[7],inactive
same,Potency,[8],inactive
same,Potency,[9],inactive
same,Potency,[10],inactive
NC1CCN(c2nc3c(cc2F)c(=O)c(C(=O)O)cn3-c2ccc(F)cc2F)C1 (centres undefined),Potency,[11],5.36 µM (active)
same,outcome,[1],inactive
same,outcome,[3],inactive
same,max response,[17],1.57%
same,outcome,[4],inactive
same,outcome,[19],inactive
same,Potency,[5],inactive
same,Potency,[13],inactive
same,Potency,[14],inactive
same,Potency,[15],inactive
same,outcome,[20],inactive
same,Potency,[6],inactive
same,Potency,[16],inactive
same,Potency,[7],inactive
same,Potency,[8],inactive
same,Potency,[9],inactive
same,Potency,[10],inactive
Cc1ccc(O)c([C@H](CCN(C(C)C)C(C)C)c2ccccc2)c1,Potency,[11],0.849 µM (active)
same,max response,[1],-4.37%
same,outcome,[3],inactive
same,max response,[17],-10.6%
same,max response,[4],-1.6%
same,outcome,[19],inactive
same,Potency,[5],inactive
same,Potency,[13],inactive
same,Potency,[14],inactive
same,Potency,[15],inactive
same,Potency,[6],inactive
same,Potency,[7],inactive
same,Potency,[8],inactive
same,Potency,[9],inactive
same,Potency,[10],inactive
CN1CCc2cccc3c2[C@H]1Cc1ccc(O)c(O)c1-3,Potency,[11],3.01 µM (active)
same,max response,[1],-21.4%
same,Potency,[2],23.7 µM (active)
same,Potency,[13],inactive
same,Potency,[14],1.33 µM (active)
same,Potency,[15],0.841 µM (active)
same,Potency,[16],11.9 µM (active)
same,Potency,[8],inactive
